# Test results published in PubChem BioAssay.
# A number with no mark means an inactive call. For some of these results: Results with a measured potency or affinity are listed apart. Calls of active or inactive are those of the source. Unless noted, no rule for the calls is given here.
# Assays:
# [1] = antimalarial activity against Dd2 strain (AID 2302;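 active = growth inhibition above 50% at the single 2 µM test dose, taken to imply half-maximal potency below 2 µM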;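 also: 0% = DMSO untreated growth and 100% = chloroquine plus artemisinin killed control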); details: P. falciparum Dd2 in RBCs, LDH growth readout, 72 h; at 2 µM; stronger effect = higher value
# [2] = HepG2 cytotoxicity, primary screen, cytotoxicity control for P. falciparum antimalarial project, cell-based, ATP luminescence (AID 2303;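 active = inhibition above 50%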;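 also: 0% = DMSO wells and 100% = digitonin-killed cells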); details: HepG2 viability, 24-48 h, at 10 µM, stronger effect = higher value
# [3] = target: L-lactate dehydrogenase (Plasmodium falciparum (isolate CDC / Honduras)) (UniProt Q27743); experiment: PfLDH activity inhibition – cell lysate, 3D7 strain, counter-screen for P. falciparum growth inhibition project (AID 2304);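 also: 0% = vehicle and 100% = reference inhibitor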; details: P. falciparum 3D7 crude extract, LDH APAD/NBT absorbance; at 2 µM; stronger effect = higher value
# [4] = inhibition of 3D7 malaria parasite growth – strain 3D7 (AID 2306);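 also: 0% = DMSO wells and 100% = chloroquine plus artemisinin control wells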; details: P. falciparum 3D7 erythrocytic growth, LDH absorbance, 72 h; at 2 µM; stronger effect = higher value
# [5] = target: Calcium-dependent protein kinase 1 (Plasmodium falciparum (isolate 3D7)) (UniProt P62344); experiment: PfCDPK1 kinase inhibitors, biochemical, TCAMS library (AID 1159585; cut-off not given, nearly all actives have IC50 up to about 0.98 µM;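 also: inhibitors leave more ATP so luminescence rises with inhibition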); details: recombinant PfCDPK1, Kinase-Glo ATP depletion luminescence
# [6] = target: Plasmodium falciparum protein kinase 6 (PK6, PF3D7_1337100) (UniProt Q8IDW1); experiment: PfPK6 kinase inhibitors, biochemical, TCAMS library (AID 1159586); details: recombinant PfPK6, Kinase-Glo ATP depletion luminescence
# [7] = target: Protein kinase 7 (PK7), Plasmodium falciparum 3D7 (PF3D7_0213400) (UniProt Q7YTF7); experiment: inhibition of Plasmodium PK7 catalytic activity – biochemical, TCAMS antimalarial set, Kinase-Glo luminescence (AID 1159587); details: recombinant PfPK7, Kinase-Glo ATP depletion luminescence
# [8] = target: Calcium-dependent protein kinase 4 (Plasmodium falciparum (isolate 3D7)) (UniProt Q8IBS5); experiment: PfCDPK4 kinase inhibitors, biochemical, TCAMS library (AID 1159588; cut-off not given, nearly all actives have IC50 up to about 0.91 µM); details: recombinant PfCDPK4, Kinase-Glo ATP depletion luminescence
# Chain of Calcium-dependent protein kinase 4 (Plasmodium falciparum (isolate 3D7)) (Q8IBS5 whole entry, looked up): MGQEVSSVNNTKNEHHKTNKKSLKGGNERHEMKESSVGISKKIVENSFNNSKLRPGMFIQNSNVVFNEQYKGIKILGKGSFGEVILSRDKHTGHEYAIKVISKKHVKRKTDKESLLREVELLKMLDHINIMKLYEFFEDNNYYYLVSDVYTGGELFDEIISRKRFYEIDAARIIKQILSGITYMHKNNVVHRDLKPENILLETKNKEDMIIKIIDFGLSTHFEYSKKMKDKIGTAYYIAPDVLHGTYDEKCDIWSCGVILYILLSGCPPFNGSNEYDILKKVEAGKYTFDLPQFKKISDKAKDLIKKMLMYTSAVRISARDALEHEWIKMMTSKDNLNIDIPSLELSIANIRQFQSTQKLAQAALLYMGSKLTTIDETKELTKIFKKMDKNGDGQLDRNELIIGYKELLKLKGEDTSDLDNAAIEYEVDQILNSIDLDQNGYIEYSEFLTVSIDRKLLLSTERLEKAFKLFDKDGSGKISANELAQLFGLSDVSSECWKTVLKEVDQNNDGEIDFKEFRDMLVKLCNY
# Chain of Calcium-dependent protein kinase 1 (Plasmodium falciparum (isolate 3D7)) (P62344 whole entry, looked up): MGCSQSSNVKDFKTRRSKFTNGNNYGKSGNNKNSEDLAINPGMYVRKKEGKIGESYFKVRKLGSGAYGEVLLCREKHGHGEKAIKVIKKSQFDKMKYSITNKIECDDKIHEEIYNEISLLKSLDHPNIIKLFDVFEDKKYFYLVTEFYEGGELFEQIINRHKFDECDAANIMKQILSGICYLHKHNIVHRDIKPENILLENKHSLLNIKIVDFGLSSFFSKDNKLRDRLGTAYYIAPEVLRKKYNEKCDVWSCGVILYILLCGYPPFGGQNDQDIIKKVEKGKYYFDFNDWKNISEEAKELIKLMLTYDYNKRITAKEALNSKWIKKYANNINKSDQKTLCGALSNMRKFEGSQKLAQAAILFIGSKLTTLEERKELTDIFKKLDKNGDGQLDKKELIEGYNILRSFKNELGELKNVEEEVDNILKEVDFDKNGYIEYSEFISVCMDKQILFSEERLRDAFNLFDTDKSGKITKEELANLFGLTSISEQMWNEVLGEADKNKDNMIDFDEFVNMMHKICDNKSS
# Chain of L-lactate dehydrogenase (Plasmodium falciparum (isolate CDC / Honduras)) (Q27743 whole entry, looked up): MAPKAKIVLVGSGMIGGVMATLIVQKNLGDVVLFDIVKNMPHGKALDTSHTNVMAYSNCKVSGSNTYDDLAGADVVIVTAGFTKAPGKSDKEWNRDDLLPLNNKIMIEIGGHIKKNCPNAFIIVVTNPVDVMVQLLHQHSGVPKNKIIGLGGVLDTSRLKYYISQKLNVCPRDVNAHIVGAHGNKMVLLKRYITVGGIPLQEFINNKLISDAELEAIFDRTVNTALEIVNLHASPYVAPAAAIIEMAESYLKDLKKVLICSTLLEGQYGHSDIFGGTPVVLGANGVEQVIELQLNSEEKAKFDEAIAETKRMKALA
# Chain of Protein kinase 7 (PK7), Plasmodium falciparum 3D7 (PF3D7_0213400) (Q7YTF7 1-343): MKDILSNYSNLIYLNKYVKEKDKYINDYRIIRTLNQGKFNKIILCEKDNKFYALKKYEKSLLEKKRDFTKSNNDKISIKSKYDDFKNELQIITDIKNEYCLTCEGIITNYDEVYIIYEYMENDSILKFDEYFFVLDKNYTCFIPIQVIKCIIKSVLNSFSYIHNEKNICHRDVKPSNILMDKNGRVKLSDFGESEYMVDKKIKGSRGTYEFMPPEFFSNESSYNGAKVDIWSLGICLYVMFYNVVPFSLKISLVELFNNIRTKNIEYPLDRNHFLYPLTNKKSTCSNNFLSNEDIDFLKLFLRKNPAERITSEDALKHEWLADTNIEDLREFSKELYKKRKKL
# Chain of Plasmodium falciparum protein kinase 6 (PK6, PF3D7_1337100) (Q8IDW1 1-305): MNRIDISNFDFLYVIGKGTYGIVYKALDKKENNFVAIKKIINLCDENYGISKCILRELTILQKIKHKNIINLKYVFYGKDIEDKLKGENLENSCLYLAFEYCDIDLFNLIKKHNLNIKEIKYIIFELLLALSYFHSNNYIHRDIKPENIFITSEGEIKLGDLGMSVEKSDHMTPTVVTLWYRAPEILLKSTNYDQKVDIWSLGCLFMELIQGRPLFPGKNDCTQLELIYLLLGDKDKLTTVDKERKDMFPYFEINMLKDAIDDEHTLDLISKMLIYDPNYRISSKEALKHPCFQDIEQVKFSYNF
SMILES,growth inhibition [1],inhibition [2],inhibition [3] [%],growth inhibition [4],outcome [5],outcome [6],outcome [7],outcome [8]
CCCCNC(=O)[C@@H](NC(=O)c1ccc(O)c(-c2ccc(Cl)c(Cl)c2)c1)C(C)C,98% (active),-4%,2,97% (active),inactive,inactive,inactive,inactive
O=C(c1cc(C(=O)Nc2ccc(F)cc2)c(=O)n(-c2ccc(F)cc2)c1)c1cc(Cl)ccc1O,98% (active),13%,-4,101% (active),inactive,inactive,inactive,inactive
COc1ccc(N2CCN(CCCC/C=C/c3ccc(NC(=O)c4cc(Cl)cc(Cl)c4)cc3)CC2)c(OC)c1,39%,20%,5,99% (active),inactive,inactive,inactive,inactive
Cc1ccc(Nc2nc(NN=Cc3cccc([N+](=O)[O-])c3)nc(Nc3ccccc3)n2)c(C)c1,97% (active),9%,4,91% (active),inactive,inactive,inactive,inactive
CCOc1ccc(-c2nc(NC(=O)Cc3cccc(OC)c3)sc2C)cc1,28%,15%,3,97% (active),inactive,inactive,inactive,inactive
COc1ccc(-c2nc(NC(=O)CSc3ccccc3)sc2C)cc1,31%,6%,2,94% (active),inactive,inactive,inactive,inactive
O=C(Nc1ccc(-c2cccc(-c3nc4ccc(F)cc4[nH]3)c2)cc1)Nc1ccc(F)c(F)c1F,98% (active),70% (active),3,100% (active),inactive,inactive,inactive,inactive
CN(C)C(C)(C)CN(Cc1ccc(-c2ccc(C(F)(F)F)cc2)cc1)C(=O)Cn1c(CCc2cccc(F)c2F)nc(=O)c2ccccc21,67% (active),64% (active),-3,95% (active),inactive,inactive,inactive,inactive
CCCCCCOc1ccc(C(=O)N[C@H]2CCN(CCCCCNC(=O)/C=C/c3ccc(Cl)c(Cl)c3)C2)cc1,25%,10%,-5,99% (active),inactive,inactive,inactive,inactive
CC(C)NCc1cccc(-c2ccc(-c3nc4ccc(C(F)(F)F)cc4[nH]3)cc2)c1,96% (active),7%,-6,99% (active),inactive,inactive,inactive,inactive
Oc1ccccc1CNCC12CC3CC(CC(C3)C1)C2,99% (active),-4%,5,98% (active),inactive,inactive,inactive,inactive
CN(C)c1ccc(CN2CCC(NC(=O)c3ccc(-c4ccccc4Cl)s3)CC2)cc1,27%,35%,-1,82% (active),inactive,inactive,inactive,inactive
CCc1cc(CNC2CCN(CCc3c(F)cnc4ccc(OC)nc34)CC2)cc2c1OCCO2,94% (active),46%,1,100% (active),inactive,inactive,inactive,inactive
O=C(c1ccc(O)c(-c2cc(Cl)cc(Cl)c2)c1)N1CCCC1,57% (active),3%,-6,90% (active),inactive,inactive,inactive,inactive
CC1CN(Cc2ccc(-c3ccc(-c4nc5ccc(F)cc5[nH]4)s3)cc2)CC(C)O1 (stereo not given),89% (active),35%,-10,88% (active),inactive,inactive,inactive,inactive
O=C(/C=C/c1ccc(Cl)c(Cl)c1)NCCCCCN1CCC(NC(=S)Nc2ccc(Cl)cc2)CC1,41%,62% (active),-1,99% (active),inactive,inactive,inactive,inactive
O=C(Nc1ccc(-c2ccc(-c3nc4ccccc4[nH]3)s2)cc1)Nc1ccc(Cl)c(Cl)c1,99% (active),89% (active),2,102% (active),inactive,inactive,inactive,inactive
CCC1(CC)CN(c2ccccc2)c2ccc(O)cc2S(=O)(=O)C1CC(C)C (stereo not given),89% (active),-7%,2,96% (active),inactive,inactive,inactive,inactive
CC(C)(C)N1CCC(N(Cc2ccc(-c3ccc(C(F)(F)F)cc3)cc2)C(=O)Cn2c(CCc3cccc(F)c3F)cc(=O)c3cccnc32)CC1,63% (active),100% (active),-1,102% (active),inactive,inactive,inactive,inactive
CCN(CC)CCNC(=O)c1ccc(NC(=O)c2cc3c(C)nn(-c4ccc(Cl)cc4)c3s2)cc1,78% (active),24%,-2,95% (active),inactive,inactive,inactive,inactive
